APOBEC3A inh: APOBEC3A ssDNA deaminase inhibitors, primary screen, selectivity assay for APOBEC3G inhibitor project, biochemical, FAM/TAMRA oligo cleavage fluorescence; DNA dC->dU-editing enzyme APOBEC-3A (Homo sapiens), P31941; recombinant A3A, FAM/TAMRA ssDNA deamination fluorescence; inhibition, % at 20 µM; 330,000 tested, 0.41% active; AID 493011, 2011;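 active means at least 40% inhibition at 20 µM here, with at most 30% in a related deaminase screen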;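 further: plate controls were A3A with DMSO for no effect and wells lacking A3A enzyme for full effect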
APOBEC3G inh: APOBEC3G DNA deaminase inhibitors, primary screen, biochemical, fluorescence, single-stranded DNA substrate, uHTS; DNA dC->dU-editing enzyme APOBEC-3G (Homo sapiens), Q9HC16; inhibition, % at 20 µM; 330,000 tested, 0.28% active; AID 493012, 2011; recombinant A3G, ssDNA deamination FAM/TAMRA fluorescence;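 active means inhibition of at least 40% at 20 µM, with no more than 30% in the related APOBEC3A deaminase screen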;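 further: plate controls were DMSO wells with A3G for no effect and wells lacking A3G enzyme for full effect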
HDAC3 inh: HDAC3 deacetylase inhibitors, primary screen, biochemical, fluorescence, cell-free homogeneous; Histone deacetylase 3 (Homo sapiens), O15379; recombinant HDAC3, fluorogenic peptide/trypsin coupled; inhibition, % at 8.3 µM; 320,000 tested, 0.15% active; in the data active means inhibition above about 26%, passing the limit was not always enough; inconclusive means no clear call, values can overlap the other calls
LANA-H2A inh: blockers of LANA interaction with H2A/H2B – biochemical, FP readout, HTS, primary screen; Protein LANA1 (Human herpesvirus 8 type P (isolate GK18)), Q9QR71; cell-free LANA-H2A/H2B peptide, fluorescence polarization; inhibition, % (no concentration beside the values); 320,000 tested, 0.6% active; in the data active means inhibition mostly above about 10%, no sharp cut-off; inactive means mostly below about 6.7%
Target sequence (Q9QR71 whole entry, looked up): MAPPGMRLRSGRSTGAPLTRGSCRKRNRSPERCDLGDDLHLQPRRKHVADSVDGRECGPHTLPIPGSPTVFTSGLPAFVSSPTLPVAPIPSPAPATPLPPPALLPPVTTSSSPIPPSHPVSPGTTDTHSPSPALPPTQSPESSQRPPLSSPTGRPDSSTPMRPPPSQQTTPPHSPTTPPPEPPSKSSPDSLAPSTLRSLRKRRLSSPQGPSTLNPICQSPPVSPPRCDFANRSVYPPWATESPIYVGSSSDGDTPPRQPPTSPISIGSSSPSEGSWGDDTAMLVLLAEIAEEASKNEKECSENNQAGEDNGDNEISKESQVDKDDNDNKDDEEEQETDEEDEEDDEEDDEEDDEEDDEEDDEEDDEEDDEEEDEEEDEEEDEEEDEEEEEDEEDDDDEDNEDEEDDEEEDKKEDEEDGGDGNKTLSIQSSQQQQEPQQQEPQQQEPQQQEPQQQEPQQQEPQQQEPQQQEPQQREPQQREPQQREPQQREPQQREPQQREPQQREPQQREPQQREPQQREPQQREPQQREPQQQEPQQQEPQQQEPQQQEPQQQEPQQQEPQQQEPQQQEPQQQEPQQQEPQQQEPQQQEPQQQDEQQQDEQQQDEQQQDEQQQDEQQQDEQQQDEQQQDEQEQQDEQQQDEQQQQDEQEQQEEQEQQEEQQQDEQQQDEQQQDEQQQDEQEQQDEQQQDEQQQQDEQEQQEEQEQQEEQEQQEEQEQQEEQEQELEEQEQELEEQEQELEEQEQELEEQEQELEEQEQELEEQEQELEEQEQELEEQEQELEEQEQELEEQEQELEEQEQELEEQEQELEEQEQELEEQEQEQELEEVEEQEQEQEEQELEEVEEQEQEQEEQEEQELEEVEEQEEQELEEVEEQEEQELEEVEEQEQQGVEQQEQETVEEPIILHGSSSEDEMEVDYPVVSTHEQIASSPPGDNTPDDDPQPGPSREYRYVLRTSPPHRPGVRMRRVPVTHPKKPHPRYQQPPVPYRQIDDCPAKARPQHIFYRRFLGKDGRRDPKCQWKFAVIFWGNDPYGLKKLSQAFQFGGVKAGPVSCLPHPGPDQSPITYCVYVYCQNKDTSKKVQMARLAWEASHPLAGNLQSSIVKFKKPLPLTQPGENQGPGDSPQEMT
APOBEC3G confirm: APOBEC3G deaminase inhibitor retest, confirmation, biochemical, fluorescence, single-stranded DNA substrate, single concentration | recombinant A3G ssDNA deaminase, UDG/FAM-TAMRA fluorescence | inhibition, % at 20 µM | shares compounds with APOBEC3G inh | 890 tested, 72% active;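 active means inhibition reaching a set limit in any replicate at 20 µM, the limit being 80% of the first screen's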
UDG ctr A3G: E. coli UDG inhibitors, confirmation, counter-screen for APOBEC3G inhibitor project, biochemical, single concentration, fluorescence, FAM/TAMRA oligo | shares compounds with APOBEC3G inh | UDG counterscreen | inhibition, % at 20 µM | 710 tested, under 10 active | AID 504715, 2011;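 active means compounds giving 40% or more inhibition at 20 µM in any one of the three replicates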;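 further: plate controls were DMSO wells with UDG and oligo for no effect and DMSO wells lacking both for full effect; inhibitors lower the FAM signal released by uracil excision and alkaline cleavage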
* = called active by the depositor; ? = inconclusive; · = no result given. Shown are actives, neighbours in structure and some others; about 1.4% of the full set was active somewhere.

SMILES	APOBEC3A inh	APOBEC3G inh	HDAC3 inh	LANA-H2A inh	APOBEC3G confirm	UDG ctr A3G
CC(/C=N/n1c(-c2cc(C)[nH]n2)n[nH]c1=S)=C\c1ccccc1	2.0	44.4*	9.2	0.8	25.9	·
COc1cccc(/C=C/C(=O)OCC(=O)c2ccccc2)c1OC	-2.5	-7.4	-13.8	-1.8	·	·
NC(=O)c1c(NC(=O)CCCn2cnc([N+](=O)[O-])n2)sc2c1CCCC2	4.0	59.2*	2.7	-5.6	41.4*	2.9
C[C@H](O)[C@H](O)[C@H]1CNc2nc(N)[nH]c(=O)c2N1	2.1	40.8*	-24.3	2.0	34.1*	·
CC(/C=N/n1c(-c2n[nH]c3c2CCC3)n[nH]c1=S)=C\c1ccco1	14.6	55.2*	6.6	-7.2	67.9*	-2.7
Cc1ccc(S(=O)(=O)NNc2ccccc2)cc1	4.2	67.6*	7.0	-0.1	65.7*	·
Oc1ccc(C(=S)N2CCN(c3cccc(Cl)c3)CC2)cc1	3.8	40.1*	5.7	-2.0	40.6*	-1.9
Cc1ccnc(NC(=O)c2cccc(NC(=O)CC3SC(N4CCCCC4)=NC3=O)c2)c1 (stereo not given)	1.6	1.4	2.9	5.6	·	·
COc1cccc(N2CCN(C(=O)C3CCC(=O)N(C4CCCCCC4)C3)CC2)c1 (stereo not given)	-2.1	-4.4	·	8.6	·	·
CS(=O)(=O)C1=NN2C(=N)/C(=C\c3ccc(OC(=O)c4ccco4)cc3)C(=O)N=C2S1	-0.3	62.1*	6.9	-1.4	-1.0	-6.3
CC(C)CCn1c(=O)c2ccccc2n2c(=S)[nH]nc12	-4.7	46.0*	-5.5	1.3	86.1*	-4.0
O=C(Nc1nc(-c2ccccn2)cs1)Nc1ccc(F)cc1F	1.9	59.6*	9.3	3.0	68.0*	-4.7
O=C(Nc1nc(-c2ccccc2)cs1)Nc1ccc(F)cc1F	2.7	-0.5	-2.1	-2.1	·	·
CCOC(=O)C1=C(C)NC(C)=C(C(=O)OCC)C1C(=O)OCC(=O)NCc1ccco1	-2.3	-1.5	-1.1	1.0	·	·
C[C@H](NC(N)=O)C(=O)Nc1ccc(N2CCOCC2)c(S(=O)(=O)Nc2ccc(Cl)cc2)c1	-1.9	46.4*	·	·	30.4*	3.3
CCn1c(-c2ccc(Cl)cc2)n[nH]c1=S	-1.6	53.8*	-5.3	-0.2	80.1*	0.6
CC(=O)Nc1ccc(S(=O)(=O)NNc2cccc(C)c2)cc1	3.0	60.9*	3.7	-2.6	61.7*	-2.8
O=C(CNC(=O)OCc1ccccc1)Oc1ccc2ccc(=O)oc2c1	-2.5	-2.5	-223.7	-4.7	·	·
CC(/C=N/n1c(-c2cccnc2)n[nH]c1=S)=C\c1ccco1	14.7	70.8*	10.0	1.0	69.9*	-1.7
CCn1c(-c2ccc(C)cc2)n[nH]c1=S	2.5	51.3*	?	7.5	29.5	·
CC(=O)C[C@@H](O)CC(=O)[C@H]1OC(=O)CCCCCc2ccccc21	-6.0	-6.6	-3.1	0.9	·	·
Cc1cc(-c2n[nH]c(=S)n2/N=C/c2ccc(C)o2)n[nH]1	-4.7	40.4*	7.3	0.1	84.0*	-5.0
CCN(CC)C(=O)c1ccc(NS(=O)(=O)c2ccc3[nH]c(=O)[nH]c3c2)cc1	-0.3	-6.9	-16.7	2.0	·	·
COc1cc(C(=O)NNC(=O)CNC(=O)C2CCCCC2)ccc1OC(C)C	-1.7	-5.8	-1.6	0.8	·	·
O=C(CSc1nc2scc(-c3ccccc3)c2c(=O)[nH]1)N1CCOCC1	-1.6	-11.0	-1.2	2.6	·	·
SMILES	APOBEC3A inh	APOBEC3G inh	HDAC3 inh	LANA-H2A inh	APOBEC3G confirm	UDG ctr A3G
COc1cc(C(=S)N2CCN(c3cccc(Cl)c3)CC2)ccc1O	-1.4	49.8*	9.9	1.3	39.9*	-4.0
Cc1ccc(C(=O)NC(Cc2ccccc2C(F)(F)F)C(=O)O)cc1 (stereo not given)	1.3	4.6	·	·	·	·
CCn1c(CCCCc2n[nH]c(=S)n2CC)n[nH]c1=S	-1.3	46.9*	3.4	2.1	88.1*	5.6
COc1ccc(/C=N/n2c(-c3cc(C)[nH]n3)n[nH]c2=S)cc1	-5.8	46.2*	8.0	0.6	90.7*	-3.3
O=C(NC(=S)NNC(=O)c1ccco1)c1ccc(Br)cc1	-5.3	-0.1	6.4	2.0	·	·
CCCCn1c(-c2ccc([N+](=O)[O-])cc2)n[nH]c1=S	-17.3	47.8*	-0.4	4.7	76.5*	1.7
Cc1cccc(-c2n[nH]c(=S)n2/N=C/c2ccc(C)o2)c1	-5.2	32.7	6.7	0.2	·	·
C=CCn1c(=O)c2ccccc2n2c(=S)[nH]nc12	-6.7	50.3*	4.7	-0.5	80.0*	-3.5
Cc1ccc(C2=[N+]([O-])C3(CCCCC/C3=N\NC(N)=O)N(O)C2(C)C)o1 (stereo not given)	-16.6	-5.1	11.1	-1.0	·	·
O=C1c2ccc(-c3ccc(F)cc3OCc3ccccc3)cc2S(=O)(=O)c2cccc(C(=O)N3CCCC3)c21	-2.2	-9.1	-5.7	-1.6	·	·
CCOCCCn1c(=O)c2ccccc2n2c(=S)[nH]nc12	-2.5	42.5*	19.7	2.7	62.2*	1.3
Cc1ccc(S(=O)(=O)n2nc(OC(=O)c3cccs3)cc2N)cc1	1.4	-1.5	9.0	3.0	·	·
CCCn1c(-c2ccc(F)cc2)n[nH]c1=S	-5.2	36.4	-9.4	1.5	·	·
O=C(Nc1ccc(N2CCOCC2)c(S(=O)(=O)Nc2ccc(Cl)cc2)c1)c1cnccn1	0.0	46.4*	11.9	0.1	60.4*	-3.1
O=C(c1cccs1)c1c[nH]cc1-c1ccccc1	-1.3	-1.6	1.1	-2.6	·	·
C[C@@H]1O[C@@H]1P(=O)(O)O	3.2	-2.7	-2.8	3.1	·	·
COc1ccc(/C=N/n2c(-c3cc(C)[nH]n3)n[nH]c2=S)cc1OC	-1.2	42.6*	10.2	-0.8	62.8*	0.1
CCOC(=O)c1sc(=S)n(C)c1NC(=O)c1ccc(OC)cc1	-0.2	53.2*	6.2	1.5	59.1*	-6.1
Cc1ccc(S(=O)(=O)Nc2ccc(Nc3ccccc3)cc2)cc1	-0.3	-3.1	1.1	7.2	·	·
COc1ccc(/C=N/NC(=O)NC23CC4CC(CC(C4)C2)C3)c(OC)c1	-1.2	-2.8	-0.3	-0.3	·	·
Cc1cccc(NC(=O)NNS(=O)(=O)c2ccc(F)cc2)c1	2.3	2.6	-1.0	6.2	·	·

High-throughput results (PubChem)
